Hit rate of the full screen: of about 360,000 compounds, about 6,000 (1.7%) were called active. Inconclusive results (about 8%) are left out. What follows is part of a selection rich in actives, with near analogues and random picks from the rest. Unmarked numbers belong to inactive results. Calls come from the whole dose curve; as a rule, active = well fitted cell-killing curve with a large enough effect; inconclusive = small, poorly fitted or top-dose-only effect, or effect the other way; inactive = flat fitted curve, though single readings scatter.
Experiment: qHTS for induction of synthetic lethality in tumor cells producing 2HG: qHTS for the HT-1080-NT fibrosarcoma cell line; note: nearly all actives have a fitted effect of over 55% in size
Settings: HT-1080-NT fibrosarcoma viability, CellTiter-Glo ATP luminescence, 48 h; series mostly up to 46.1 µM; activity, negative = less viability: at the top concentration
Description: Unbiased genomic sequencing for 22 glioma genomes found recurrent mutation of IDH1 on chromosome 2q33, a gene encoding the cytosolic isoform of IDH1 associated with the tricarboxylic acid cycle (TCA) that catalyzes the oxidative decarboxylation of isocitrate, yielding alpha-ketoglutarate and CO2 via NADP+ to NADPH conversion. Subsequent studies confirmed the recurrent IDH mutations in up to 70% of secondary gliomas and in 10% of AML cases. In addition, the somatic mutation of cancer-associated IDH1 is a point mutation resulting in various amino-acid substituents at Arginine132 (IDH1 R132), a key residue found in the enzyme's active site that when mutated, results in the loss-of-function in metabolizing isocitrate but confers a gain-of-function to produce the oncometabolite 2-hydroxyglutarate (2HG). This in effect defines IDH1 as an oncogene and provides an extraordinary opportunity to discover chemical probes against mutant IDH1 that may translate into much needed new therapies for glioma and AML patients.
This assay aims to perform a synthetic lethal screen for chemical probes specific for 2HG-producing tumor cells using matched paired cell lines (1) HT-1080-NT fibrosarcoma cell line that overproduces 2HG and (2) HT-1080-IDH1KD cell line which has IDH1 expression knocked-down. Desirable compounds are toxic to the NT fibrosarcoma cells but not to the IDH1KD cell line. The data in this AID corresponds to the results of the qHTS against the HT-1080-NT fibrosarcoma cell line.
[1] Dang L, Jin S, Su SM. IDH mutations in glioma and acute myeloid leukemia. Trends of Mol Med. 2010; 16(9): 387-97.
[2] Dang L et al. Cancer-associated IDH1 mutations produce 2-hydroxyglutarate. Nature. 2010; 465(7300):966.
NIH Molecular Libraries Probe Production Centers Network [MLPCN]
NIH Chemical Genomics Center [NCGC]
Assay Submitter (PI): Lenny Dang Ph.D., Agios Pharmaceuticals
Suspensions of trypsinized HT-1080-NT cells were dispensed into white, tissue culture-treated, solid 1536-well plates at 5uL/well (750 cells/well final concentration) in RPMI medium supplemented with 5% FBS. Plates were incubated at 37 degrees C for 2 hours, after which 23 nL of compounds or DMSO were delivered to each well using a pin tool. Plates were then incubated at 37 degrees C for an additional 48 hours. CellTiter-Glo viability reagent (Promega) was dispensed into wells (2.5uL/well) and incubated at room temperature for 10 minutes. The plates were measured on a PerkinElmer ViewLux plate reader for luminescent signal (clear filter, 1 sec exp). DMSO-treated control wells and media-only (no cells) control wells were used to normalize %Activity of identified toxic compounds; DMSO-treated wells corresponded to 0%Activity (100% viability), while media-only controls were used to normalize 100%Activity (0% viability).
Concentration-response curves were fitted to the signals arising from the resulting luminescence. The concentration-effect curves were then classified based on curve quality (r2), response magnitude and degree of measured activity, and compounds were subsequently categorized based on their curve class.
Potency is the fitted concentration of half-maximal effect.

Compound | activity, negative = less viability | Potency
COc1ccc(CCNC(=O)Cc2ccc(C)cc2)cc1OC | 2.44% | 
CCNC(=S)Nc1ccc2c(c1)c(=O)n(C)n2Cc1ccc(Cl)cc1 | -1.44% | 
O=C1Nc2ccccc2NC(c2ccc3c(c2)OCO3)=C1N(Cc1ccc(F)cc1)C(=O)c1ccco1 | -27.8% | 
CN(NS(=O)(=O)c1cccs1)c1ncc(C(F)(F)F)cc1Cl | 6.3% | 
O=C1NC(c2ccccc2)Oc2ccccc21 (stereo not given) | 6.8% | 
CN1CCN(c2ccc3c(c2)OC[C@H](Cc2ccccc2)NS3(=O)=O)CC1 | 9.78% | 
CC(C)(O)C(=O)NN(C(=O)c1ccccc1)c1cccc(Br)c1 | 9.85% | 
COC(=O)Nc1nc2ccc(Sc3ccccc3)cc2[nH]1 |  | 1.16 µM (active)
CCCCN1C(=O)C(CC(=O)NCc2cccs2)CC(C(=O)N2CCCCCC2)=C1C (stereo not given) | -1.24% | 
CC(NC(=S)Nc1ccccc1)C1COc2ccccc2O1 (stereo not given) | -2.44% | 
CN(C)CCN1CCN(c2cc(-c3cccc(Cl)c3)nc3ccnn23)CC1 | -16.2% | 
COc1ccc(-c2ccc(CN3C(C(C)C)C(=O)N(Cc4cn(CC5CCCCC5)nn4)CCS3(=O)=O)cc2)cn1 (stereo not given) | 0.744% | 
O=C(O)CC1(CC(=O)Nc2cccc(C(F)(F)F)c2)CCCC1 | -9.72% | 
CCOC(=O)c1cc(-c2sc(NC(=O)c3ccccc3)nc2C)n(Cc2ccccc2)n1 | -27.9% | 
O=C(Nc1ccc(S(=O)(=O)Nc2ccccn2)cc1)c1ccccc1 | -0.939% | 
O=C(NCc1ccccc1)C1c2ccccc2OCC(=O)N1C1CC1 (stereo not given) | 20.8% | 
COc1ccc(C(=O)OCC(=O)Nc2cc(C)on2)cc1F | 6.13% | 
CC1=C(C(=O)N2CCOCC2)CC(CC(=O)NCc2cccc3ccccc23)C(=O)N1CCC1=CCCCC1 (stereo not given) | 2.57% | 
COc1ccc(OC)c(NC(=O)C2(C)CCN2C(=O)Cc2ccccc2)c1 (stereo not given) | 3% | 
C=C1C(=O)OC2C1CCC(C)=CCCC1(C)OC21 (stereo not given) |  | 16.4 µM (active)

Compound | activity, negative = less viability | Potency
CCC(C(=O)OCC(=O)Nc1ccc(C(=O)Nc2ccc(OC)cc2)cc1)c1ccccc1 (stereo not given) |  | 18.4 µM (active)
Cc1cc([N+](=O)[O-])c(-c2ccc(/C=N/n3cnnc3)o2)cc1Cl |  | 10 µM (active)
O=C(COC(=O)CCc1c[nH]c(=O)[nH]1)Nc1ccccc1Cl | 16.6% | 
Cc1sc2ncnc(SCC(=O)NC3CCS(=O)(=O)C3)c2c1C (stereo not given) | -12.9% | 
Cc1ccc(C(O)c2ncc(-c3ccccc3F)[nH]2)cc1F (stereo not given) | 1.03% | 
Cc1ccsc1C(=O)OCC(=O)c1cc(C)n(CC2CCCO2)c1C (stereo not given) | -2.95% | 
CCCCC(O)C1=C[N+](=O)CC=C1 (stereo not given) | 16% | 
COc1ccc(C(=O)NCC2CCCO2)cc1S(=O)(=O)NCc1ccc(Cl)cc1 (stereo not given) | 0.0669% | 
Cc1cccc(C(=O)C(O)(c2ccccc2)C2CCCCC2=O)c1 (stereo not given) | -18.7% | 
COc1ccc2c(c1OC)C(=O)OC2Nc1nc(-c2ccccc2)cs1 (stereo not given) |  | 18.4 µM (active)
CCCCCCNC(=O)O[C@H]1CN(C(=O)OC(C)C)N(C(=O)OC(C)C)[C@@H]2CN(S(=O)(=O)c3ccc(C)cc3)C[C@]12O |  | 20.6 µM (active)
CN(C)c1ccc(C2N(C)C(=O)c3ccccc3N2C)cc1 (stereo not given) | -5.29% | 
Oc1c(C(c2ccccn2)N2CCOCC2)ccc2cccnc12 (stereo not given) |  | 0.355 µM (active)
CCOc1cc(/C=N/Nc2cc(C)nc3ccc(C)cc23)ccc1O | -1.31% | 
CCOC(=O)C(C)n1cnc2c(nnn2-c2cccc(OC)c2)c1=O (stereo not given) | 11.1% | 
COC(=O)c1ccc2nc(-c3cccc(Br)c3)c(Cc3ccccc3C(F)(F)F)n2c1 | 18.3% | 
COc1ccc([C@H]2CC(=O)C[C@@H](CCn3cc(CC4CCCC4)nn3)O2)cc1 | 2.3% | 
O=C(NCCc1cccc(F)c1)C1CC(O)CN1C(=O)Nc1ccccc1 (stereo not given) | 5.15% | 
COc1ccc(C(C)(C)C)cc1NC(=O)CN(C)C1=NS(=O)(=O)c2ccccc21 | -2.56% | 
COc1ccc(CN2C[C@H]3CON(C)[C@H]3C[C@H]2c2ccc(-c3cccc(F)c3)cc2)cc1 | -27.7% | 

Compound | activity, negative = less viability | Potency
Cc1cc(C)c(S(=O)(=O)NN=C2c3ccccc3[C@H]3Cc4csc[n+]4[C@@H]23)c(C)c1 | 0.106% | 
Cc1cc(C)c(-c2c(O)c3ccccc3n(C)c2=O)c(C)c1 | 7.51% | 
Cc1cccc(-n2ncc3c(=O)[nH]c(SCC(=O)Nc4cc(C)on4)nc32)c1 | 9.3% | 
CCOC(=O)[C@]12CCCC=C1N(Cc1ccc3c(c1)OCO3)C(=O)[C@H](CC(=O)N1CCN(C(=O)c3ccco3)CC1)C2 | -1.49% | 
O=C(NCc1ccccc1)C1c2ccccc2OCC(=O)N1CCCN1CCOCC1 (stereo not given) | 18.4% | 
Cc1oc2c(F)c(F)c(F)c(F)c2c1S(=O)(=O)Nc1cccc(C(F)(F)F)c1 |  | 3.26 µM (active)
COc1ccc(Nc2cc(=O)oc3ccccc23)cc1 |  | 7.31 µM (active)
COc1cccc(/C=C2\SC(=S)N(CCCC(=O)N3CCOCC3)C2=O)c1 | 0.898% | 
Cc1ccc(CN(C)C[C@@H]2OCc3cnnn3CCCC(=O)N([C@@H](C)CO)C[C@H]2C)cc1 | -0.921% | 
CCOC(=O)C(=Cc1ccccc1)C(=O)c1ccccc1 | -9.52% | 
COCCNc1nc(Nc2ccccc2Cl)c2sc(-c3ccccc3)cc2n1 | 22.7% | 
CCN(CC)C(=O)C1=C(C)N(Cc2ccc(F)cc2)C(=O)C(CC(=O)NCc2cccc3ccccc23)C1 (stereo not given) | -8.28% | 
O=C(NCc1ccc(F)cc1)c1cc(C2CCCCN2C(=O)C2CCCCC2)on1 (stereo not given) | 1.47% | 
COc1ccc(Cl)cc1NC(=O)CN(C)C(=O)c1cn(-c2ccccc2)nc1-c1cccs1 | 2.6% | 
CC(=O)Nc1cccc(-c2cc(NC=O)c3ncc(-c4ccc(F)c(Cl)c4)n3c2)c1 |  | 18.4 µM (active)
CCCNC(=O)C1(C)CCN1C(=O)C1(c2ccccc2)CC1 (stereo not given) | 21.2% | 
COc1ccc(C(C(=O)NC2CCCCC2)N(C(=O)CCl)c2ccccc2Cl)cc1 (stereo not given) |  | 18.4 µM (active)
CCN(CC)CCn1c2ccc(Cl)cc2c2nc(C)sc21 |  | 28.2 µM (active)
CCOC(=O)[C@H]1Nc2ccc(Cl)cc2[C@@H]2[C@H]1C1CC(c3ccccc31)N2C(=O)OCc1ccccc1 (stereo not given in full) | -2.55% | 
O=C(NC1C2CC3CC(C2)CC1C3)c1ccc(N2CCNCC2)c([N+](=O)[O-])c1 (stereo not given) | 20.4% | 

— PubChem BioAssay AID686970 (National Center for Advancing Translational Sciences (NCATS), 2013)
